Laboratory results reported in PubChem BioAssay AID1159580 (chemical genetic matrix, 2015).
Out of some 5,500 compounds screened, about 2,000 (36%) were called active. Another 18% or so got no clear call; they are omitted. Rule as the data show it: active = normalized growth mostly below about 0.91 (no sharp cut-off); inconclusive = no clear call, values can overlap the other calls; inactive = mostly above about 0.92. The list shows a part of the results.

Assay: chemical genetic growth profiling, strain panel (AID 1159580);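 also: tested at 20 µM; growth read once vehicle control cultures reached saturation at 30 °C; 1 = growth at the plate median or of vehicle wells; lower values mean less growth of the strain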
Conditions: growth OD

Measured: normalized growth

OC[C@@H]1CCCN2CCCC[C@H]12
inactive: S. cerevisiae deletion strains, locus YJR066W, strain TOR1, active compounds read low 0.967 | S. cerevisiae deletion strains, locus YJR075W, strain HOC1, active compounds read low 1.02 | S. cerevisiae deletion strains, locus YKL009W, strain mrt4, active compounds read low 1.02 | S. cerevisiae deletion strains, locus YKL068W, active compounds read low 1.01 | S. cerevisiae deletion strains, locus YKL085W, strain MDH1 (second series), active compounds read low 1 | S. cerevisiae deletion strains, locus YKL085W, strain MDH1, active compounds read low 1 | S. cerevisiae deletion strains, locus YKL160W, strain elf1, active compounds read low 1.02 | S. cerevisiae deletion strains, locus YKR001C, strain vps1, active compounds read low 1.01 | S. cerevisiae deletion strains, locus YKR026C, strain gcn3, active compounds read low 1.06 | S. cerevisiae deletion strains, locus YKR091W, strain srl3, active compounds read low 1.02 | S. cerevisiae deletion strains, locus YLL001W, strain dnm1, active compounds read low 0.995 | S. cerevisiae deletion strains, locus YLL026W, active compounds read low 1.03 | S. cerevisiae deletion strains, locus YLL041C, strain sdh2, active compounds read low 1.01 | S. cerevisiae deletion strains, locus YLR027C, strain aat2, active compounds read low 1.02 | S. cerevisiae deletion strains, locus YLR039C, strain RIC1, active compounds read low 1.02 | S. cerevisiae deletion strains, locus YLR058C, strain SHM2, active compounds read low 1.01 | S. cerevisiae deletion strains, locus YLR102C, strain apc9, active compounds read low 1.01 | S. cerevisiae deletion strains, locus YLR113W, strain HOG1, active compounds read low 1.01 | S. cerevisiae deletion strains, locus YLR221C, strain rsa3, active compounds read low 1.02 | S. cerevisiae deletion strains, locus YLR258W, strain gsy2, active compounds read low 1.04 | S. cerevisiae deletion strains, locus YLR262C, strain YPT6 (second series), active compounds read low 1.04 | S. cerevisiae deletion strains, locus YLR262C, strain YPT6, active compounds read low 1.06 | S. cerevisiae deletion strains, locus YLR268W, strain sec22, active compounds read low 1.03 | S. cerevisiae deletion strains, locus YLR320W, strain mms22, active compounds read low 0.99 | S. cerevisiae deletion strains, locus YLR330W, strain CHS5, active compounds read low 0.98 | S. cerevisiae deletion strains, locus YLR342W, strain FKS1 (second series), active compounds read low 0.977 | S. cerevisiae deletion strains, locus YLR342W, strain FKS1, active compounds read low 1.03 | S. cerevisiae deletion strains, locus YLR357W, strain rsc2, active compounds read low 1.02 | S. cerevisiae deletion strains, locus YLR370C, strain arc18, active compounds read low 1.03 | S. cerevisiae deletion strains, locus YLR371W, strain rom2, active compounds read low 1.01 | S. cerevisiae deletion strains, locus YLR384C, strain iki3, active compounds read low 1.03 | S. cerevisiae deletion strains, locus YLR418C, strain cdc73, active compounds read low 1.03 | S. cerevisiae deletion strains, locus YML016C, strain PPZ1, active compounds read low 1 | S. cerevisiae deletion strains, locus YML032C, strain rad52, active compounds read low 0.995 | S. cerevisiae deletion strains, locus YML120C, strain ndi1, active compounds read low 1.03 | S. cerevisiae deletion strains, locus YML124C, strain tub3, active compounds read low 1 | S. cerevisiae deletion strains, locus YMR058W, strain fet3, active compounds read low 1.03 | S. cerevisiae deletion strains, locus YMR078C, strain ctf18, active compounds read low 1.01 | S. cerevisiae deletion strains, locus YMR125W, strain sto1, active compounds read low 1.05 | S. cerevisiae deletion strains, locus YMR129W, active compounds read low 1.04 | S. cerevisiae deletion strains, locus YMR205C, strain PFK2, active compounds read low 1.01 | S. cerevisiae deletion strains, locus YMR223W, strain ubp8, active compounds read low 1 | S. cerevisiae deletion strains, locus YMR231W, strain pep5, active compounds read low 1.04 | S. cerevisiae deletion strains, locus YMR263W, strain SAP30, active compounds read low 0.999 | S. cerevisiae deletion strains, locus YMR307W, strain GAS1, active compounds read low 1 | S. cerevisiae deletion strains, locus YNL067W, strain RPL9B, active compounds read low 1 | S. cerevisiae deletion strains, locus YNL071W, strain lat1, active compounds read low 1.03 | S. cerevisiae deletion strains, locus YNL183C, strain NPR1, active compounds read low 0.964 | S. cerevisiae deletion strains, locus YNL209W, strain ssb2, active compounds read low 1.02 | S. cerevisiae deletion strains, locus YNL233W, strain BNI4, active compounds read low 1.01 | S. cerevisiae deletion strains, locus YNL248C, strain rpa49, active compounds read low 1.03 | S. cerevisiae deletion strains, locus YNL250W, strain rad50, active compounds read low 1.03 | S. cerevisiae deletion strains, locus YNL271C, strain bni1, active compounds read low 1 | S. cerevisiae deletion strains, locus YNL298W, strain CLA4, active compounds read low 1.01 | S. cerevisiae deletion strains, locus YNL307C, strain MCK1, active compounds read low 1.03 | S. cerevisiae deletion strains, locus YNL322C, strain KRE1 (second series), active compounds read low 1.04 | S. cerevisiae deletion strains, locus YNL322C, strain KRE1, active compounds read low 1 | S. cerevisiae deletion strains, locus YNR049C, strain mso1, active compounds read low 1.03 | S. cerevisiae deletion strains, locus YNR052C, strain pop2, active compounds read low 1.01 | S. cerevisiae deletion strains, locus YOL006C, strain TOP1, active compounds read low 1.06 | S. cerevisiae deletion strains, locus YOL012C, strain htz1 0.808 | S. cerevisiae deletion strains, locus YOL147C, strain pex11, active compounds read low 1.02 | S. cerevisiae deletion strains, locus YOR001W, strain rrp6, active compounds read low 1.02 | S. cerevisiae deletion strains, locus YOR061W, strain CKA2, active compounds read low 1.01 | S. cerevisiae deletion strains, locus YOR069W, strain VPS5, active compounds read low 1.01 | S. cerevisiae deletion strains, locus YOR070C, strain gyp1, active compounds read low 1.04 | S. cerevisiae deletion strains, locus YOR080W, strain dia2, active compounds read low 1.03 | S. cerevisiae deletion strains, locus YOR083W, strain WHI5, active compounds read low 0.97 | S. cerevisiae deletion strains, locus YOR106W, strain vam3, active compounds read low 1.05 | S. cerevisiae deletion strains, locus YOR136W, strain idh2, active compounds read low 1.03 | S. cerevisiae deletion strains, locus YOR144C, strain elg1, active compounds read low 1.01 | S. cerevisiae deletion strains, locus YOR184W, strain ser1, active compounds read low 1.02 | S. cerevisiae deletion strains, locus YOR231W, strain MKK1, active compounds read low 1.03 | S. cerevisiae deletion strains, locus YOR265W, strain rbl2, active compounds read low 1.01 | S. cerevisiae deletion strains, locus YOR270C, strain vph1, active compounds read low 1.14 | S. cerevisiae deletion strains, locus YOR290C, strain snf2, active compounds read low 1.04 | S. cerevisiae deletion strains, locus YOR316C, strain cot1, active compounds read low 1.01 | S. cerevisiae deletion strains, locus YPL051W, strain arl3, active compounds read low 1.04 | S. cerevisiae deletion strains, locus YPL055C, strain LGE1, active compounds read low 1.01 | S. cerevisiae deletion strains, locus YPL078C, strain atp4, active compounds read low 1.04 | S. cerevisiae deletion strains, locus YPL106C, strain sse1, active compounds read low 1.03 | S. cerevisiae deletion strains, locus YPL240C, strain hsp82, active compounds read low 1.04 | S. cerevisiae deletion strains, locus YPL241C, strain CIN2, active compounds read low 1 | S. cerevisiae deletion strains, locus YPL256C, strain CLN2, active compounds read low 1.01 | S. cerevisiae deletion strains, locus YPR119W, strain clb2, active compounds read low 1.02 | S. cerevisiae deletion strains, locus YPR141C, strain kar3, active compounds read low 1.01 | S. cerevisiae deletion strains, locus YPR163C, strain tif3, active compounds read low 1.01 | S. cerevisiae deletion strains, locus YPR167C, strain met16, active compounds read low 1.01 | S. cerevisiae deletion strains, strain wtn01, active compounds read low 1.03 | S. cerevisiae strains, strain wild type, active compounds read low 0.979
